# Tests used:
# Assay in all cases: DAPPL (digital affinity profiling via proximity ligation, sequencing); 10 mM Tris-HCl pH 7.5, 50 mM NaCl, 1 mM DTT, 4% glycerol, room temperature, 30 min; GST-TFs on glutathione beads, 16-mer random dsDNA library, 0.1% formaldehyde crosslink after washing; high values mean tight binding
# Settings in all cases: protein: recombinant; tags: N-terminal GST; dsDNA, one strand shown
# FLI1 = target: T1, FLI1 (Homo sapiens, UniProt Q01543 1-452)
# T1 sequence: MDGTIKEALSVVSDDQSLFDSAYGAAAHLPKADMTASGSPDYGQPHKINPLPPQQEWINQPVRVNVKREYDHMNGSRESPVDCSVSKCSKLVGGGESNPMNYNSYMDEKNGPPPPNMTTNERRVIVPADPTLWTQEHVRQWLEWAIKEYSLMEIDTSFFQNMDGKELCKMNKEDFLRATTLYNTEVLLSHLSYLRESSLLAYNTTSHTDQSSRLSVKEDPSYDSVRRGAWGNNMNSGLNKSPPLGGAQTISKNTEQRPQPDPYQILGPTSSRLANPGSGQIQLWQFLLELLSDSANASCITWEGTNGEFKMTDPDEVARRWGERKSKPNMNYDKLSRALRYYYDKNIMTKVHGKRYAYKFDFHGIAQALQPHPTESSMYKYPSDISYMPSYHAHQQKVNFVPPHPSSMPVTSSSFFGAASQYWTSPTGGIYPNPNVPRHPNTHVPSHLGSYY
# In short: (§1)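 Binding signal is each hexamer's read frequency for a factor divided by its frequency in the tag-only sample. The factors were GST-fused human transcription factors from yeast, captured on glutathione beads, DNA-barcoded and pooled with that sample. Pools were incubated with 200 nmole of a random double-stranded 16-mer DNA library in Tris/NaCl/DTT/glycerol buffer at room temperature for 30 min, then washed, crosslinked with 0.1% formaldehyde, proximity-ligated with BsaI/T4 ligase (1 h, 37 °C), PCR-amplified and sequenced on an Illumina NextSeq500.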
# ELK1 = target: T2, ELK1 (Homo sapiens, UniProt P19419 1-428)
# T2 sequence: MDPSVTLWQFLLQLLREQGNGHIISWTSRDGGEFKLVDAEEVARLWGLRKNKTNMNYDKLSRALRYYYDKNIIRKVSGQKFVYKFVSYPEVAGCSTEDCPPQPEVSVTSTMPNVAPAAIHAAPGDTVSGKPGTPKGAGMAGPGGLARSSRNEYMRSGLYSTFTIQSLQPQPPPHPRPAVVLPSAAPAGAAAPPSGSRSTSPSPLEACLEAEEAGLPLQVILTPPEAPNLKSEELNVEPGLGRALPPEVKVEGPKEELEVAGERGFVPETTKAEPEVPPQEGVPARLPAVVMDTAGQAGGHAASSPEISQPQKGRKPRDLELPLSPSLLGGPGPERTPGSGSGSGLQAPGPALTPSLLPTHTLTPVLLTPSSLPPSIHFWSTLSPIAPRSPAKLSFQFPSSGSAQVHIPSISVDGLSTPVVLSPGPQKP
# In short: as §1
# GABPA = target: T3, GABPA (Homo sapiens, UniProt Q06546 1-454)
# T3 sequence: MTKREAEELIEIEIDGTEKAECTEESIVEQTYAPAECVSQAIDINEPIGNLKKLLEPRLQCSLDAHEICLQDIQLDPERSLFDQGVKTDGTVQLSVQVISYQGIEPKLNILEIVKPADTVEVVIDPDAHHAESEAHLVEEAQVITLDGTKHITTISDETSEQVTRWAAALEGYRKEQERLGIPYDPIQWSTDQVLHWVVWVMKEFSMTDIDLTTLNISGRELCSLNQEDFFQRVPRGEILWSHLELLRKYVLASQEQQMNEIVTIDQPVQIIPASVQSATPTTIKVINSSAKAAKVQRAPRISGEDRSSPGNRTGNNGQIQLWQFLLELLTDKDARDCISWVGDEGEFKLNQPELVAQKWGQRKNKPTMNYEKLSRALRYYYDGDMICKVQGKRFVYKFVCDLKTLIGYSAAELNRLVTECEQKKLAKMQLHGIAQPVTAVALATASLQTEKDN
# In short: as §1
# ERG = target: T4, ERG (Homo sapiens, UniProt P11308 1-479)
# T4 sequence: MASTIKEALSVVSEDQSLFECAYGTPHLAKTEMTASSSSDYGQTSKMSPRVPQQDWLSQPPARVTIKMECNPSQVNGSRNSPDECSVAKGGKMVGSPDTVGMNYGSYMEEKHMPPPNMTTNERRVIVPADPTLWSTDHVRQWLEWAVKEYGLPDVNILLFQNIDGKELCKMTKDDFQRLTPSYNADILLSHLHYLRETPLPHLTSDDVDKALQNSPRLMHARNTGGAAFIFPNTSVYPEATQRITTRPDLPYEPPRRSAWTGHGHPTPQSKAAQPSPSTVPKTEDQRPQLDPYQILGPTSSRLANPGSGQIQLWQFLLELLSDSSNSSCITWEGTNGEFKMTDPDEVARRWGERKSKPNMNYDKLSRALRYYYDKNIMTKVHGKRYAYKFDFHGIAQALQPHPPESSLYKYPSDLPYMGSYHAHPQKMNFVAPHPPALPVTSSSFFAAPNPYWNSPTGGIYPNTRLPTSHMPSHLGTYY
# In short: as §1
# ELF1 = ELF1 (Homo sapiens, UniProt P32519 1-619)
# Chain of ELF1 (P32519 whole entry): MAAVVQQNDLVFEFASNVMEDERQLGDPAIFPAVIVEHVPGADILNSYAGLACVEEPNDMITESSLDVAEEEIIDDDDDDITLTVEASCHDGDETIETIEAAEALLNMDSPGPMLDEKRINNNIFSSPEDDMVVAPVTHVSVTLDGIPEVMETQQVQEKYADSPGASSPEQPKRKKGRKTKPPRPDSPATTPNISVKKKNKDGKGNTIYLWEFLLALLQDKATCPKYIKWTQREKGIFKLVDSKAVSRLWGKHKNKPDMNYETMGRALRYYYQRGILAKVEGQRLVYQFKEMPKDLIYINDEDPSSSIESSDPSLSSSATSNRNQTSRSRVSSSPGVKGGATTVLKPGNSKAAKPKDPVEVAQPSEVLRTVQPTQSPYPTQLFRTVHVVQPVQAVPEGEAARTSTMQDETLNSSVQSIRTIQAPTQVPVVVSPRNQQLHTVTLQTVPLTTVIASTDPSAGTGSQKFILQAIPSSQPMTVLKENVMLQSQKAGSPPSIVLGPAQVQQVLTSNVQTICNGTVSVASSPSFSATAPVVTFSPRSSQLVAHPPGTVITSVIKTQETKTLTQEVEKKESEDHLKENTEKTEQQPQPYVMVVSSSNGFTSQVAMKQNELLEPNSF
# In short: as §1
# EHF = target: T5, EHF (Homo sapiens, UniProt Q9NZC4 1-300)
# T5 sequence: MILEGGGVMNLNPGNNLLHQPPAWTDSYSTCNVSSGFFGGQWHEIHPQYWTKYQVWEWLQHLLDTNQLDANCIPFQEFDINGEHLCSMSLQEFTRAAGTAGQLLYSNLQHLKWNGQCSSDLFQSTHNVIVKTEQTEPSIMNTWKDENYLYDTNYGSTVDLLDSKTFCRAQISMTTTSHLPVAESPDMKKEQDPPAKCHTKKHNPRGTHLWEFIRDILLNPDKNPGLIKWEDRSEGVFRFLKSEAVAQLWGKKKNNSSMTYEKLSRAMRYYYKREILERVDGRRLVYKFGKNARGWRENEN
# In short: as §1
# FEV = target: T6, FEV (Homo sapiens, UniProt Q99581 1-238)
# T6 sequence: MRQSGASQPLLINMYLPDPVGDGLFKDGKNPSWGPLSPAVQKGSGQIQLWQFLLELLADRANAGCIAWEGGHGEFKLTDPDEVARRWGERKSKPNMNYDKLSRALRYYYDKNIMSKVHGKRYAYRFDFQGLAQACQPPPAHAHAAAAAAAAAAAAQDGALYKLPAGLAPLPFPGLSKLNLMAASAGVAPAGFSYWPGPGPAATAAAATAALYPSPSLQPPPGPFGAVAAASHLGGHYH
# In short: as §1
# ETV5 = ETV5 (Homo sapiens, UniProt P41161 1-510)
# Chain of ETV5 (P41161 whole entry): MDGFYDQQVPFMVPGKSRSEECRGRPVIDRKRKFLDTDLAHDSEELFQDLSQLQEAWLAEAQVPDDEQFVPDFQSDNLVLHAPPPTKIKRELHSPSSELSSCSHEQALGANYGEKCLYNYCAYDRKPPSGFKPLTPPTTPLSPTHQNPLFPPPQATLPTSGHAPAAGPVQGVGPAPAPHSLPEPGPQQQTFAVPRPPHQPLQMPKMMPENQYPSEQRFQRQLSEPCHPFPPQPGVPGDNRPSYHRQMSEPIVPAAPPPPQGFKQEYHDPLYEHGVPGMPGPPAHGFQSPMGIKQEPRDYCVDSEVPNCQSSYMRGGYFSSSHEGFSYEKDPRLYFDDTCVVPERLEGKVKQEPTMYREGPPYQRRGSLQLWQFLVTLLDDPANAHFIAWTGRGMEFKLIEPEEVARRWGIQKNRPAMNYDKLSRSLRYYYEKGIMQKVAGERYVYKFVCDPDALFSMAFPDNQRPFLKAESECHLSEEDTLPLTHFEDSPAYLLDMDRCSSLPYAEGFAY
# In short: as §1
# ELF4 = ELF4 (Homo sapiens, UniProt Q99607 1-663)
# Chain of ELF4 (Q99607 whole entry): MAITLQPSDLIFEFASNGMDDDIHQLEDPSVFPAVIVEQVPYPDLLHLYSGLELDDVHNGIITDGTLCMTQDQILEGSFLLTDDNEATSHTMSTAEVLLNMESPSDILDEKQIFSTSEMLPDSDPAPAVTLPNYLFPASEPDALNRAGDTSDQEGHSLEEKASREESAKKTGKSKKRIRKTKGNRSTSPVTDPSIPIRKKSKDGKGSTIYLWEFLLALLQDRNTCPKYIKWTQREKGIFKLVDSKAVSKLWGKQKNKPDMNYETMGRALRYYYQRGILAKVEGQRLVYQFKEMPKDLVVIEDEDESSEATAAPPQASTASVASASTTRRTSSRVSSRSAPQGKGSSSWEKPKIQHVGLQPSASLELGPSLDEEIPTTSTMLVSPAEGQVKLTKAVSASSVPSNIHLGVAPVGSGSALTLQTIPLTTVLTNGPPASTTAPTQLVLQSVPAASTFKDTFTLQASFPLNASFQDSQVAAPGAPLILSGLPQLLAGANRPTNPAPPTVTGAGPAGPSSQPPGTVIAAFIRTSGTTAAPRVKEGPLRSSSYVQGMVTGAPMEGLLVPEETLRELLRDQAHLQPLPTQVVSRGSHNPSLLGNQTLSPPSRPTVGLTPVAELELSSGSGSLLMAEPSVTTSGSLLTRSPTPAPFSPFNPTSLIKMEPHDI
# In short: as §1
# ETV2 = target: T7, ETV2 (Homo sapiens, UniProt O00321 1-342)
# T7 sequence: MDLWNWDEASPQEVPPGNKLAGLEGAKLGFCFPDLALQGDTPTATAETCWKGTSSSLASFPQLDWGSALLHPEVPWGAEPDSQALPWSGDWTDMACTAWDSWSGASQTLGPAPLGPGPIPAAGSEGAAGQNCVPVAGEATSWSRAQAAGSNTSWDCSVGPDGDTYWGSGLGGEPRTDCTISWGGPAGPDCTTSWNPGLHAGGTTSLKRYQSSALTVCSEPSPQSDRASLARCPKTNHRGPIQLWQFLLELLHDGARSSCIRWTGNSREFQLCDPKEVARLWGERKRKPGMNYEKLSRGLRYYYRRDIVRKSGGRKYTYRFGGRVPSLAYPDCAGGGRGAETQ
# In short: as §1
# ETV1 = ETV1 (Homo sapiens, UniProt P50549 1-477)
# Chain of ETV1 (P50549 whole entry): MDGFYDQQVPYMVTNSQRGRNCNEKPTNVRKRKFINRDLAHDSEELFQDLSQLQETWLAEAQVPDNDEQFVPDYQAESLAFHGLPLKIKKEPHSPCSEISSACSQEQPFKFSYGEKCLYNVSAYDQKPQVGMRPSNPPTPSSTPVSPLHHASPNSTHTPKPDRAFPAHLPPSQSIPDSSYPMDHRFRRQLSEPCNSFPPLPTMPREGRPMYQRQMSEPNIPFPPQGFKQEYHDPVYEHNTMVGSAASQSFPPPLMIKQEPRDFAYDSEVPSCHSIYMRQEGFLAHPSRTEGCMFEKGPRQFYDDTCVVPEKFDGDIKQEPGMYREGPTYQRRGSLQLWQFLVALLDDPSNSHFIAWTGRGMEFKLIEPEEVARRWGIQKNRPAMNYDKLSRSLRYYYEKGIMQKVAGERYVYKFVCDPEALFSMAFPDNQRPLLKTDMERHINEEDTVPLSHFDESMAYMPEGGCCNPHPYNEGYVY
# In short: as §1
# ERF = target: T8, ERF (Homo sapiens, UniProt P50548 1-548)
# T8 sequence: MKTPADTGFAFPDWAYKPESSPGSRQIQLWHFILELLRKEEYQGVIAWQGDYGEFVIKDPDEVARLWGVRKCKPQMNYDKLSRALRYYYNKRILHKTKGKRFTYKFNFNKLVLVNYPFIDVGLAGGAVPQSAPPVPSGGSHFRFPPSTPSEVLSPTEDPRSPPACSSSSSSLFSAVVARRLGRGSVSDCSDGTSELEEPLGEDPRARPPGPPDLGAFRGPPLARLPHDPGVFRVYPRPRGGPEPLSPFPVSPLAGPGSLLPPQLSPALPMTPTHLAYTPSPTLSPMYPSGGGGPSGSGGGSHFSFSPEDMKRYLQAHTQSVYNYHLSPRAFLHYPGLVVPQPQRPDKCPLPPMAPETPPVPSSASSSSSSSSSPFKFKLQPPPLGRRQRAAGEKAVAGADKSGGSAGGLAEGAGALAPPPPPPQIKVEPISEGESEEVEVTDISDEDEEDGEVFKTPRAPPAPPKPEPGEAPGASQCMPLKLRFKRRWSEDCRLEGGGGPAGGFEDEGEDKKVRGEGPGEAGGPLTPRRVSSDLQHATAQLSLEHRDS
# In short: as §1
# ETV3L = target: T9, ETV3L (Homo sapiens, UniProt Q6ZN32 1-361)
# T9 sequence: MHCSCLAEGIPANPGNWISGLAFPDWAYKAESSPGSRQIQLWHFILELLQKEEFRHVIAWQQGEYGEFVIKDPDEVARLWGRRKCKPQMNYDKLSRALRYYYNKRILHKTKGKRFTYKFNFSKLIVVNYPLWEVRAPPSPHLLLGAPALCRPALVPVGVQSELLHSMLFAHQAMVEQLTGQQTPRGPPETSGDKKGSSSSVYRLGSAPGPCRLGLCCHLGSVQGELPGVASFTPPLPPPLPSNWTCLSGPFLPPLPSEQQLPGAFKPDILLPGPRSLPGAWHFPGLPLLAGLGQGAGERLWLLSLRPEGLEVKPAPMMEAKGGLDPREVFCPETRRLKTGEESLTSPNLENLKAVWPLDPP
# In short: as §1
# ETS2 = target: T10, ETS2 (Homo sapiens, UniProt P15036 1-469)
# T10 sequence: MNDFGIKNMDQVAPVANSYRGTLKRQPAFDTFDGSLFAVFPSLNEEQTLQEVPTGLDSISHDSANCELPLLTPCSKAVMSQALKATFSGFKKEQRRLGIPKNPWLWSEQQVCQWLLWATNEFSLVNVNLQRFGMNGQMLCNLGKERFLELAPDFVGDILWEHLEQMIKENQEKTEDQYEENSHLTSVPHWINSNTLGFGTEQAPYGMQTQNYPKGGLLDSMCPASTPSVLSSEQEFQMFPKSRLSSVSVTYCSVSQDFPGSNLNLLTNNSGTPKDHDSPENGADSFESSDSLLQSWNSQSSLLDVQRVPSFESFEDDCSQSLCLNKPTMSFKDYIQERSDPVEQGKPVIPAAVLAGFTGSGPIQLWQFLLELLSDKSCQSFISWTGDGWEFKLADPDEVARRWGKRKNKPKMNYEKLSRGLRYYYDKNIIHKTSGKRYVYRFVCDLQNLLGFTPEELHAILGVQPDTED
# In short: as §1
# ETV7 = target: T11, ETV7 (Homo sapiens, UniProt Q9Y603 1-341)
# T11 sequence: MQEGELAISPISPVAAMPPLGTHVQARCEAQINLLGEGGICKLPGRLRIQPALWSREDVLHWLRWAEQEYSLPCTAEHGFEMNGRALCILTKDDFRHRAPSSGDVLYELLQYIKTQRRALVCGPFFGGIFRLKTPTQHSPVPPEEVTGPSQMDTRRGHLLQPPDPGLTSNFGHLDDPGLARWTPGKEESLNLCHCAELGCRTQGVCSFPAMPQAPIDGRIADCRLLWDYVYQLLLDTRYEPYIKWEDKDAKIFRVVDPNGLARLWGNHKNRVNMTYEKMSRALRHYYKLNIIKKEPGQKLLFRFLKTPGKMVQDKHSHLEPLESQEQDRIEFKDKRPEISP
# In short: as §1
# ETV3 = target: T12, ETV3 (Homo sapiens, UniProt P41162-2 1-143)
# T12 sequence: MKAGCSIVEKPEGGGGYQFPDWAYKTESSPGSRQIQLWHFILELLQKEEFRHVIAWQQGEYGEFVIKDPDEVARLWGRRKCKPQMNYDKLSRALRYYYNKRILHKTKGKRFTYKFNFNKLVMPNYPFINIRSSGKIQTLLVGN
# In short: as §1
# ETV6 = ETV6 (Homo sapiens, UniProt P41212 1-452)
# Chain of ETV6 (P41212 whole entry): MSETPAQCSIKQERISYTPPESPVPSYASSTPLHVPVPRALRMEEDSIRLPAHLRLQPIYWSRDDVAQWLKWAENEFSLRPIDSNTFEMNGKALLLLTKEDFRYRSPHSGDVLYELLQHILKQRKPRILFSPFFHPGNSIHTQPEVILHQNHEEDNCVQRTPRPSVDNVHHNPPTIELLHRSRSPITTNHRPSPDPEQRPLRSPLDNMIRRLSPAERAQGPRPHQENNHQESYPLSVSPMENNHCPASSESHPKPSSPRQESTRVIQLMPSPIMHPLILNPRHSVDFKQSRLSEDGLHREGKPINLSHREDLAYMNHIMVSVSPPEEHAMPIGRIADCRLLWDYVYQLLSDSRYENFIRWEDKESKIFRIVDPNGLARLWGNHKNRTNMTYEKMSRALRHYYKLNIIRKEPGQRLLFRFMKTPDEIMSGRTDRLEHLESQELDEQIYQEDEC
# In short: as §1
sequence,measurement,setting,value
AAGGGC,binding signal,FLI1,"1.06 fold enrichment (6-mer frequency, TF over GST control)"
same,binding signal,ELK1,"1.02 fold enrichment (6-mer frequency, TF over GST control)"
same,binding signal,GABPA,"1.1 fold enrichment (6-mer frequency, TF over GST control)"
same,binding signal,ERG,"1.06 fold enrichment (6-mer frequency, TF over GST control)"
same,binding signal,ELF1,"1.06 fold enrichment (6-mer frequency, TF over GST control)"
same,binding signal,EHF,"1.01 fold enrichment (6-mer frequency, TF over GST control)"
same,binding signal,FEV,"1.02 fold enrichment (6-mer frequency, TF over GST control)"
same,binding signal,ETV5,"1.06 fold enrichment (6-mer frequency, TF over GST control)"
same,binding signal,ELF4,"1.01 fold enrichment (6-mer frequency, TF over GST control)"
same,binding signal,ETV2,"1.06 fold enrichment (6-mer frequency, TF over GST control)"
same,binding signal,ETV1,"1.05 fold enrichment (6-mer frequency, TF over GST control)"
same,binding signal,ERF,"1.06 fold enrichment (6-mer frequency, TF over GST control)"
same,binding signal,ETV3L,"1.05 fold enrichment (6-mer frequency, TF over GST control)"
same,binding signal,ETS2,"1.1 fold enrichment (6-mer frequency, TF over GST control)"
same,binding signal,ETV7,"1.05 fold enrichment (6-mer frequency, TF over GST control)"
same,binding signal,ETV3,"1.07 fold enrichment (6-mer frequency, TF over GST control)"
same,binding signal,ETV6,"1.04 fold enrichment (6-mer frequency, TF over GST control)"
